In PubChem BioAssay AID651918 (Vanderbilt Specialized Chemistry Center, 2012):
Activity calls are given as the source filed them. How the calls were made is not given here.

Molecular target: Histone deacetylase 1 (Homo sapiens) (UniProt Q13547)
Experiment: HDAC1 enzyme inhibition, profiling panel, selectivity assay for E-cadherin restoration project, biochemical, HDAC isoform panel (AID 651918)
Details: recombinant HDAC1, fluorogenic peptide substrate deacetylation; series mostly up to 10 µM

Histone deacetylase 1 (Homo sapiens), sequence (Q13547 whole entry, looked up, canonical isoform): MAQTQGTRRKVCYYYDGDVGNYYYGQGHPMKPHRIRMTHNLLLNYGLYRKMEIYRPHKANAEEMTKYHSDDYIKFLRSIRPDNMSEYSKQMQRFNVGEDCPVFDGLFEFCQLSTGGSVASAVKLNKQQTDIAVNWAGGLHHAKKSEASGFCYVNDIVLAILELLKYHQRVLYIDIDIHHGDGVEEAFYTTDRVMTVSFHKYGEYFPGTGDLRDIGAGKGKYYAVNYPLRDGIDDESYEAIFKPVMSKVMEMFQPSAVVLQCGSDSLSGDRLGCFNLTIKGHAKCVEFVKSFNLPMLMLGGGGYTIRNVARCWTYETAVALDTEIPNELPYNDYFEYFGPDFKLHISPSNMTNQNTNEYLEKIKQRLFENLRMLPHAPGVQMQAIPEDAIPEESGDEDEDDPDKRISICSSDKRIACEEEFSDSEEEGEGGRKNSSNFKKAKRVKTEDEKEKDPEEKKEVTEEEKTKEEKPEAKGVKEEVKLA

SMILES: O=C(NCCCNC(=O)c1ccc[nH]c1=O)c1cc(-c2ccccc2)on1
- outcome: inactive
